Measurements taken from PMC8384837, “Expanding the binding specificity for RNA recognition by a PUF domain”.

molecular target: PUM1 PUF domain R4-SMV (Homo sapiens, UniProt Q14671 828-1176, N971S;H972M;Q975V); test: yeast three-hybrid, YBZ-1, SC-Leu-His + 0.5 mM 3-AT, 4 days; settings: tags: N-Gal4 AD-HA kept; label: inside an RPR1-promoter hybrid RNA with tandem MS2 sites; ssRNA
Summary of the method: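 Repeat regions from input (SC-Leu) and selection (SC-Leu-His + 0.5 mM 3-AT) plates were PCR-amplified and Illumina-sequenced after four days of growth. The cells were strain YBZ-1 with a LexA–MS2 coat fusion and a HIS3 reporter, co-expressing Pumilio-1 PUF domain libraries and matching RNA elements from a centromeric plasmid. The interaction score is the log change in variant frequency from input to selection, taken in log2 with a pseudocount of 1 for absent variants.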

PUM1 PUF domain R4-SMV, sequence (Q14671 828-1176 N971S/H972M/Q975V): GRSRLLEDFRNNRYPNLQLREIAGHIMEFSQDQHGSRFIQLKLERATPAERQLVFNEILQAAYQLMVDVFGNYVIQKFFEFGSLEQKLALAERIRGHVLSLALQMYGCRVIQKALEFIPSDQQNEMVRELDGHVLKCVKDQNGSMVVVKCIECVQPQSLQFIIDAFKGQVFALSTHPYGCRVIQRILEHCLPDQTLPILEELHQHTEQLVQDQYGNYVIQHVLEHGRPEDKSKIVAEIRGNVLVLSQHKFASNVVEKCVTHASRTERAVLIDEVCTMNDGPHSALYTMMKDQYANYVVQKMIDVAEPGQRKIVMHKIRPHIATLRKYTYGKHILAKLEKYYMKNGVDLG

Sequence	binding signal
GGCUAGAACUAGUGGAUCCCCCGGCGCCCGGCGGCUCGAGCCCGGGUAAGUGUACAUAGUCUGCAUGCCGCCGGGCGCCAUGCCUGCAGGUCGACUCUAGAAAACAUG	0.58 log2 enrichment (interaction score)
GGCUAGAACUAGUGGAUCCCCCGGCGCCCGGCGGCUCGAGCCCGGGUAAGUGUAAAUAGUCUGCAUGCCGCCGGGCGCCAUGCCUGCAGGUCGACUCUAGAAAACAUG	3.8 log2 enrichment (interaction score)
GGCUAGAACUAGUGGAUCCCCCGGCGCCCGGCGGCUCGAGCCCGGGUAAGUGUAUAUAGUCUGCAUGCCGCCGGGCGCCAUGCCUGCAGGUCGACUCUAGAAAACAUG	2.15 log2 enrichment (interaction score)
